Data as given in PubChem BioAssay AID1671192 (National Center for Advancing Translational Sciences (NCATS), 2021).
Inconclusive results are not listed. Values without a mark were called inactive. Calls follow the shape of the dose curve; as a rule, active = well fitted curve in the direction sought with a large enough effect; inconclusive = small, poorly fitted or top-dose-only effect, or another doubt; inactive = no such curve, though single readings can be large or run the other way.

Molecular target: Polyunsaturated fatty acid lipoxygenase ALOX15 (Homo sapiens) (UniProt P16050)
Sequence (P16050 whole entry, looked up): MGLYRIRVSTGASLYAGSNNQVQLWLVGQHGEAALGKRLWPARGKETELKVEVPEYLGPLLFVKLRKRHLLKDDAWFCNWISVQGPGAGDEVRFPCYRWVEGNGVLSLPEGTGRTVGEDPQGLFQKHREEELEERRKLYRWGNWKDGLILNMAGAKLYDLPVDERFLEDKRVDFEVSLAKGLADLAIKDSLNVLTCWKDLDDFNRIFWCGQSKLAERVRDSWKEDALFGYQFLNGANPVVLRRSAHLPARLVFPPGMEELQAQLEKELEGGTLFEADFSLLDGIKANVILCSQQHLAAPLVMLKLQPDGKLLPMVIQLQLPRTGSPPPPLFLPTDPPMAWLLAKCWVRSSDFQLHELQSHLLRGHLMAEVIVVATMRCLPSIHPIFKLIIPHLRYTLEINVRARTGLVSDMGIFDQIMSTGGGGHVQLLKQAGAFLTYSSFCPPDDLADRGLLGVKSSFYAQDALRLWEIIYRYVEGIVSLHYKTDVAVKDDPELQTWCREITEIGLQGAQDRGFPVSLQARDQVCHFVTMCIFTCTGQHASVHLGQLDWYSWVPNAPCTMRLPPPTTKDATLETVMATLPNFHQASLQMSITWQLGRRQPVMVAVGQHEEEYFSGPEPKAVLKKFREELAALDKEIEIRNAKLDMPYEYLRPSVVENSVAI
Experiment: Counterscreen qHTS for inhibitors of human arachidonate 12S-lipoxygenase (ALOX12): ALOX15 Assay; also: 0% is about no effect
Details: purified ALOX15 enzyme activity; series mostly up to 110 µM; activity change, negative = inhibition: at the top concentration
In short: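 Purified human ALOX15 (15hLO-1) at 40 nM in 25 mM HEPES, 0.01% Triton X-100, pH 7.5, preincubated with compound 15 min at RT. Then 50 uM arachidonic acid for 30 min; hydroperoxide detected by Fe-xylenol orange as the 573/405 nm absorbance ratio.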

| Structure (SMILES) | activity change, negative = inhibition |
| --- | --- |
| O=C1NC(=NC2CCCCC2)C2(CCN(Cc3ccc(F)cc3)C2)N1c1cccnc1 (stereo not drawn) | -19.2% |
| Cc1ccc(-c2cccc(C=O)c2)cc1Cl | -27.3% [at 233 µM] |
| O=C1Nc2ccccc2CC12CN(Cc1c[nH]c3ccccc13)C2 | -21.2% [at 146 µM] |
| O=C1NCc2ccccc2CC12CCN(Cc1cccc(F)c1F)CC2 | -27.9% |
| Cc1noc(C)c1C(=O)N1Cc2ccccc2CC2(CCN(CC3CCNCC3)C2)C1 (stereo not drawn) | -0.0561% |
| N#Cc1cccc(CN2CCCC(c3nc4ccc(F)cc4c(=O)[nH]3)C2)c1 (stereo not drawn) | -27% |
| CN1CC(=O)N(C2CCCNC2)Cc2c(NCC(C)(C)C)ncnc21 (stereo not drawn) | -8.17% |
| O=[S+]([O-])(c1ccncc1)c1nnn2c1nc(NCc1ccc(F)cc1)c1ccccc12 | -0.991% |
| O=C(c1ccccc1F)N1CCc2nc(C3CC3)nc(-c3ccc(Cl)cc3)c2C1 | -19.9% |
| O=C1NCc2ccccc2CC12CCN(Cc1ccccc1Br)C2 (stereo not drawn) | -7.1% |
| CN1CC(=O)N(C2CCCNCC2)Cc2c1ncnc2N1CCCC(CO)C1 (stereo not drawn) | -0.719% |
| CN1CC(=O)N(C2CCCNCC2)Cc2c(NCC3CC3)ncnc21 (stereo not drawn) | 2.11% |
| CN(C)C(=O)N1CCn2c(nnc2-c2cncc(Br)c2)C1 | -17% [at 146 µM] |
| CN1CC(=O)N(C2CCCNCC2)Cc2c1ncnc2N1CCN(Cc2ccccc2)CC1 (stereo not drawn) | 9.67% |
| O=C(c1ccc(C(F)(F)F)cc1)N1CCC2(CC1)C(=NC1CCCCC1)NC(=O)N2c1cc(F)cc(F)c1 | -17% |
| CNCc1ccc(F)cc1 | -9.69% [at 233 µM] |
| O=C(N1CCCC1)N1CCN(c2ccc(Cl)nn2)C(=O)C1 | -13.1% [at 146 µM] |
| NCc1ccc(-c2cc(C(F)(F)F)ccc2Cl)cc1 | 81.7% [at 146 µM] |
